Only some compounds are listed: those with a hit (about 7.5% of all), similar ones and a draw of the others.
NPC1 promoter act: NPC1 promoter activation | Huh7 NPC1 promoter luciferase reporter, 24 h | Potency, µM (top dose mostly 9.22 µM), for the others: at the highest dose activation, hits mostly activators | actives 2.4% (n = 320,000) | AID 485313; also: % of control where 0% means no effect; nearly all actives have a fitted effect of over 60% in size
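Huh7 cells stably carrying NPC1 promoter–luciferase, plated in Opti-MEM with 10% FBS for 2 h, were exposed to compound in DMSO for 24 h at 37 °C; luciferase reagent was added for 10 min and luminescence read.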
KinaseGlo FLuc: blocks Kinase-Glo luciferase, a counter-screen artifact. Kinase-Glo luciferase, ATP luminescence, 8 min. Potency, µM (titrated, usually from 38.3 µM), for the others: top-dose activity change, negative = inhibition, hits mostly inhibitors. actives 0.28% (n = 200,000). AID 1379; also: % is scaled to controls: 0 for no effect and ±100 for the full control effect; nearly all actives have a fitted effect of over 60% in size
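Compounds were added to a substrate mix at pH 7.2 (50 mM imidazole, 10 uM ATP, within the enzyme's linear range), followed by Kinase-Glo detection reagent; luminescence was measured after 8 minutes at ambient temperature.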
SMN2 splice enh: SMN2 splice variant enhancement. HEK293 SMN2-luciferase splicing reporter, luminescence, 30-36 h. Potency, µM (highest dose often 46.1 µM), for the others: top-dose activity change, positive = activation, hits mostly activators. actives 2.8% (n = 210,000); also: % of control where 0% means no effect; nearly all actives have a fitted effect of over 55% in size
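qHTS luciferase splicing reporter: luminescence rises when SMN2 exon 7 is included in transfected HEK293 cells. Compound exposure lasted 30-36 h at 37C, with 4.5 mM final sodium butyrate as control, followed by a ONE-Glo read.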
ELG1 genotoxic: genotoxicity induction in ELG1-luciferase HEK293T cells; HEK293T ELG1-luciferase reporter, luminescence, 16 h; Potency, µM (titrated, usually from 46 µM), for inactives: top-dose activity change, positive = activation, actives largely listed as activators; actives 1.3% (n = 330,000); AID 504466; also: % of control where 0% means no effect; nearly all actives have a fitted effect of over 60% in size
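ELG1-luciferase HEK293T cells, 2,000/well; compound pinned in; 16 hr, 37 °C, 5% CO2; ONE-Glo, 30 min RT; luminescence on CCD imager.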
FLuc modulator: counter-screen for miR-21 project: firefly luciferase inhibitors or activators | Potency, µM (top dose mostly 57.5 µM), for inactives: at the top dose activity change, negative = inhibition, usual class: inhibitors | actives 6.9% (n = 360,000) | P08659 | purified FLuc, Km substrates, luminescence inhibition;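 also: plate controls were vehicle for no effect and reference inhibitor for full effect; nearly all actives have a fitted effect of over 55% in size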
Target sequence (P08659 whole entry, looked up): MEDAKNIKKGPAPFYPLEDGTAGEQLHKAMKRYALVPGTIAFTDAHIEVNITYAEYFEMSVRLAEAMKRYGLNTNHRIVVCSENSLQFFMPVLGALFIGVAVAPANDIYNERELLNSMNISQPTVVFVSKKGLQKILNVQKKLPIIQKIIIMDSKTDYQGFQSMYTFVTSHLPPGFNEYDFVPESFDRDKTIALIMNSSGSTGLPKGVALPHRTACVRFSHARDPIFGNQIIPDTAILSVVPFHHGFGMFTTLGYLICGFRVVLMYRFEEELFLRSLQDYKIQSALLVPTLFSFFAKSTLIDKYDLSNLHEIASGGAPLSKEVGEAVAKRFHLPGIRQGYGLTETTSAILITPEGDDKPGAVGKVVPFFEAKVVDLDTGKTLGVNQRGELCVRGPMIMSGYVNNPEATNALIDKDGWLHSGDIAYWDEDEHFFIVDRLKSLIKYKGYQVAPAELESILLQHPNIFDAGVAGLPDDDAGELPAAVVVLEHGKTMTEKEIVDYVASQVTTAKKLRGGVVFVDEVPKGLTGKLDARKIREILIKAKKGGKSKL
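Purified P. pyralis luciferase, 10 nM final, with Km-level 10 uM D-luciferin and 10 uM ATP in 50 mM Tris acetate pH 7.5, 10 mM Mg acetate, 0.01% Tween-20, 0.05% BSA; 6-point qHTS titration about 60 µM downward; luminescence read.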
Rab9 prom act: Rab9 promoter activation. Huh7 Rab9 promoter-luciferase reporter, luminescence, 24 h. Potency, µM (series often up to 9.22 µM), for the others: top-dose activation, negative = inhibition, actives largely listed as activators. actives 2.8% (n = 320,000); also: % of control where 0% means no effect; nearly all actives have a fitted effect of over 60% in size
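Luminescence from Amplite-detected luciferase (10 minutes, ambient) reports Rab9 promoter activation. Before that, stable Rab9-luciferase Huh7 cells (1500/well, reduced-serum OP-MEM I plus 10% FBS) were exposed to compound for 24 hours at 37C.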
An asterisk follows results filed as active; ? = inconclusive; . = no result shown; [ ] = another dose, or the depositor's remark. Calls follow the shape of the dose curve; as a rule, active = well fitted curve in the direction sought with a large enough effect; inconclusive = small, poorly fitted or top-dose-only effect, or another doubt; inactive = no such curve, though single readings can be large; an effect the other way counts as inactive or inconclusive. Potency is read from the fitted curve at half-maximal effect.

SMILES | NPC1 promoter act | KinaseGlo FLuc | SMN2 splice enh | ELG1 genotoxic | FLuc modulator | Rab9 prom act
CCCn1c(/N=C/c2ccc3c(c2)OCO3)nc2ccccc21 | 10.7% | -3.0% | -32.0% | -1.7% | 4.78µM* | 0.8%
CC1CC(=O)N(CC(=O)Nc2ccc(OC(F)(F)F)cc2)c2ccccc2S1 (stereo not given) | . | . | 4.0% | . | 5.1% | .
Cc1ccc(Cl)cc1N1CCN(C(=O)COCc2cc(-c3ccc4c(c3)OCO4)on2)CC1 | . | . | . | . | -19.3% | .
Cc1ccc(/C=C2\C(=N)N3N=C(CC(=O)N4CCOCC4)SC3=NC2=O)o1 | -1.0% | . | . | 1.8% | -19.5% | 1.5%
CCc1ccc(NC(=O)c2sc3nc(C)cc(C)c3c2NC(=O)c2ccccc2)cc1 | . | . | 6.3% | . | -0.3% | .
O=C(COc1ccccc1Cl)Nc1ccc(Cl)c(-c2nc3ccccc3o2)c1 | . | . | -7.1% | . | -1.0% | .
O=C(c1ccco1)N1N=C(c2ccccc2)CC1c1ccc2nccnc2c1 (stereo not given) | -3.4% | . | . | 3.2% | 16.9µM* | -1.2%
Cc1ccc(CNC(=O)Cn2cc(S(=O)(=O)Cc3cccc(Cl)c3)c3ccccc32)cc1 | . | . | . | . | -2.2% | .
N/C(=N\OC(=O)c1ccc(Cl)cc1Cl)c1ccc(Cl)cc1 | 1.41µM* | -6.7% | 22.4% | ? | 0.536µM* | 1.58µM*
COCCNC(=O)C(=O)Nc1c2c(nn1-c1ccccc1)CS(=O)(=O)C2 | . | . | . | . | 4.6% | .
COc1ccccc1C(=O)Nc1ccc(-c2nnn(CC(=O)N3CCN(C(=O)c4ccco4)CC3)n2)cc1 | -2.3% | 2.1% | -36.2% | -10.9% | 16.9µM* | 11.4%
CCCCC/C=C\C/C=C\C/C=C\CCCCCCC(=O)O[C@H](COCCCCCCCCCCCCCCCC)COP(=O)([O-])OCC[N+](C)(C)C | . | -1.9% | 0.8% | . | . | .
Cc1cccc(-n2ncc3c(NCCN4CCOCC4)ncnc32)c1 | 26.3% | 0.4% | -8.9% | 0.2% | ? | 28.6%
CC(C)(C)c1ccc(C(=O)O/N=C(\N)c2ccccn2)cc1 | -25.3% | . | . | -5.4% | 0.239µM* | -24.0%
CS(=O)(=O)Nc1cccc(C2=NN(C(=O)c3ccco3)C(c3ccco3)C2)c1 (stereo not given) | -15.1% | . | . | -4.6% | 16.9µM* | -2.5%
CC1CCCCN1C(=O)CSc1nnc(-c2cccs2)o1 (stereo not given) | 3.55µM* | . | . | ? | 21.3µM* | 2.24µM*
O=S1(=O)CCN2C(=N1)Sc1c2ccc2c1CCCC2 | 16.1% | -3.9% | 8.4% | ? | 15.1µM* | 16.9%
O=C(N/N=C/c1ccc(F)cc1)c1cc(-c2ccco2)nc2ccccc12 | -18.2% | -3.9% | 6.3% | 0.6% | 3.01µM* | -3.8%
O=C(NCCn1ccc2ccccc21)c1ccc(Cl)cc1 | . | . | 12.6µM* | . | 21.3µM* | .
O=C(Nc1ccc([N+](=O)[O-])cc1)c1cn(-c2ccccc2)nc1-c1cc2ccccc2o1 | -1.3% | 2.6% | 2.1% | ? | 4.0% | -1.8%
CC(C)c1ccc(/C=C/C2=NNC(=O)CC2)cc1 | -17.5% | -4.3% | 10µM* | ? | 5.36µM* | ?
CC1=NN(c2nc(-c3ccc(C)cc3)cs2)C(=O)C1N=Nc1ccccc1O (stereo not given) | -37.7% | -1.7% | . | -8.5% | 10.7µM* | -52.3%
COc1ccccc1CNC(=O)C1CCN(S(=O)(=O)c2ccc3[nH]c(=O)ccc3c2)CC1 | . | . | . | . | -2.4% | .
NC(=O)c1ccccc1NC(=O)c1ccccc1Cl | 1.7% | . | . | 5.4% | -16.6% | 2.3%
COc1cccc(NC(=O)c2ccc3c(c2)CCN3S(C)(=O)=O)c1 | 27.3% | . | 29.8% | 4.6% | 16.9µM* | ?
SMILES | NPC1 promoter act | KinaseGlo FLuc | SMN2 splice enh | ELG1 genotoxic | FLuc modulator | Rab9 prom act
CC(=O)Nc1ccccc1-c1nc2ccccc2n(CC(=O)Nc2ccc(C)c(Cl)c2)c1=O | . | . | . | . | -0.4% | .
O=C(CC1(O)C(=O)Nc2ccccc21)c1ccccc1O (stereo not given) | -4.0% | 5.0% | 10.6% | 1.7% | -1.3% | 9.9%
O=C(CNc1ccccc1OC(F)F)N1CCc2ccccc21 | 3.16µM* | -9.6% | 14.1µM* | ? | ? | 3.16µM*
COc1ccc(CNC(=O)c2cc(-c3ccccc3OC)on2)cc1 | -0.7% | 5.7% | -11.3% | 0.4% | 16.9µM* | -1.7%
Cc1ccc(-n2ncc3c(NCCCN(C)C)ncnc32)cc1Cl | . | . | . | . | 13.5µM* | .
C/C(=N\NC(=O)CNC(=O)c1ccc2c(c1)OCCO2)c1ccco1 | 2.6% | . | . | 1.0% | -14.2% | 1.5%
COc1ccc(CCNC(=O)CSc2nc3sc(C(=O)O)c(C)c3c(=O)[nH]2)cc1OC | 2.0% | . | . | 0.8% | 0.3% | 4.4%
C=CCc1c(C)nc(-c2ccccc2)nc1N/N=C/c1ccncc1 | 13.8% | -8.1% | 25.6% | -5.4% | 6.01µM* | 27.9%
Oc1[nH]c2ccccc2c1N=Nc1nc2ccccc2s1 | 3.55µM* | -10.9% | 2.51µM* | 0.461µM* | 1.35µM* | 1.12µM*
Cc1cc(C)c2nc(-c3ccccn3)cc(C(=O)Nn3cnnc3)c2c1 | -2.6% | 0.5% | -0.1% | -0.5% | 19µM* | 1.9%
O=C(Cc1nc2ccccc2[nH]c1=O)c1ccccc1 | 3.16µM* | -20.1% | 11.2µM* | ? | 3.38µM* | 1.41µM*
CCOC(=O)Nc1nc(-c2ccc(F)cc2F)cs1 | ? | -1.1% | 25.9% | 14.1% | 19µM* | ?
COc1cc(/C=C2\C(=O)ON=C2c2ccccc2)cc(Br)c1O | -10.7% | . | . | 18.0% | ? | -13.5%
COc1ccc(-c2nnc(-c3cc4c(ccc5ccccc54)oc3=O)o2)cc1 | -0.8% | -7.4% | -14.6% | 0.6% | 3.9% | 5.9%
O=C(CNC(=O)c1ccccc1Cl)N/N=C/c1ccc2c(c1)OCO2 | -1.0% | . | . | 3.0% | ? | 2.0%
CN1CCN(c2ccc(NC(=O)c3cccs3)cc2)CC1 | 3.16µM* | -9.3% | 11.2µM* | ? | 12µM* | 0.562µM*
Cc1cc(C)cc(NC(=O)C2CCN(S(=O)(=O)c3cn(C)cn3)CC2)c1 | . | . | . | . | 4.4% | .

High-throughput results (PubChem BioAssay)
